Screening results (PubChem BioAssay)
Pf growth 48h: Primary qHTS for delayed death inhibitors of the malarial parasite plastid, 48 hour incubation | P. falciparum luciferase growth in erythrocytes, 48 h | Potency, µM (series often up to 28.7 µM), for the others: at the highest dose activity change, negative = inhibition, most hits filed as inhibitors | 310,000 tested, 5.9% active | AID 504832, 2011; note: potency is the fitted concentration of half-maximal effect; % is set by controls: 0 for no effect and ±100 for the full control effect
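Luminescence readout; reporter = integrated firefly luciferase in P. falciparum. RBC culture at 2% hematocrit, 0.1% parasitemia final, 37 C/5% CO2; decreased signal taken as growth inhibition.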
CHX counter: Cycloheximide Counterscreen for Small Molecule Inhibitors of Shiga Toxin; cell reporter, cycloheximide protein synthesis inhibition counterscreen; max response, %; 300,000 tested, 12% active; AID 2314, 2010; in the data active = max response mostly above about 13%, no sharp cut-off; inactive = mostly below about 14%; note: read at 38.3 µM for the half of the compounds with a filed dose; 0% is about no effect
Lassa entry inh: qHTS for Inhibitors of binding or entry into cells for Lassa Virus; Lassa virus pseudotype entry inhibition, cell reporter; Potency, µM (titrated, usually from 37.9 µM), for the others: at the top dose activity change, negative = inhibition, actives largely listed as inhibitors; 300,000 tested, 1.2% active; calls by dose curve; tested in HEK293 cells; note: potency is the fitted concentration of half-maximal effect; % is set by controls: 0 for no effect and ±100 for the full control effect; nearly all actives have a fitted effect of over 50% in size
Shiga toxin inh: A qHTS for Small Molecule Inhibitors of Shiga Toxin. inhibition, % at 38.7 µM. 290,000 tested, 9.2% active. Vero cells, Shiga toxin protein synthesis inhibition reporter; in the data active = inhibition mostly above about 28%, no sharp cut-off; inactive = mostly below about 43%; note: 0% is about no effect
MARV entry inh: qHTS for inhibitors of binding or entry into cells for Marburg Virus | Potency, µM (series often up to 37.8 µM), for the others: at the top dose activity change, negative = inhibition, actives largely listed as inhibitors | Marburg virus pseudotyped entry inhibition, cell reporter | 300,000 tested, 1.8% active; calls by dose curve; tested in HEK293 cells; note: potency is the fitted concentration of half-maximal effect; % is set by controls: 0 for no effect and ±100 for the full control effect
Pf growth 96h: Primary qHTS for delayed death inhibitors of the malarial parasite plastid, 96 hour incubation; P. falciparum luciferase reporter growth, 96 h; Potency, µM (highest dose often 28.7 µM), without a hit: top-dose activity change, negative = inhibition, usual class: inhibitors; 320,000 tested, 6.9% active; note: potency is the fitted concentration of half-maximal effect; % is set by controls: 0 for no effect and ±100 for the full control effect
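Luminescence readout: decreased luciferase signal marks inhibited growth of reporter-expressing P. falciparum in infected red cells (2% hematocrit, 0.05% parasitemia final), exposed to compound two generations (96 h, 37 C, 5% CO2).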
The depositor's hits bear a star; ? = inconclusive; · = no result given; [ ] = another dose, or the depositor's remark. This is a sample that favours compounds with a hit; in the whole collection about 19% have one here. Unless noted, calls come from the whole dose curve; as a rule, active = well fitted inhibition curve with a large enough effect; inconclusive = small, poorly fitted or top-dose-only effect, or another doubt; inactive = no such curve, though single readings can be large or run the other way.

SMILES	Pf growth 48h	CHX counter	Lassa entry inh	Shiga toxin inh	MARV entry inh	Pf growth 96h
Cc1cc(C)n(C(=O)/C(C#N)=N\Nc2ccccc2[N+](=O)[O-])n1	0.3%	-4.3	1.1%	10.5	-17.0%[46.1 µM]	6.6%
Fc1ccccc1N1CCN(C2CCN(Cc3c[nH]c4ccccc34)CC2)CC1	·	24.2	?	15.8	9.2µM*	3.7µM*
C=CCn1c(SCC(=O)c2cc(C)n(Cc3cccs3)c2C)nnc1-c1ccncc1	-24.3%	6.9	-0.6%	-7.3	-1.6%	-11.9%
Cc1ccc(NS(=O)(=O)c2cc(Br)cnc2N)c(Cl)c1	2.3%	-2.2	·	-11.6	·	-12.1%
CC(=O)Nc1ccc2nc(NC(=O)COc3ccccc3C)sc2c1	21.1%	50.2*	11.6%	35.4	12.7%	?
NNC(=O)c1ccc(COc2ccc3ccccc3c2)o1	-6.5%	18.6*	·	34.1*	·	?
COC(=O)C(Cc1ccc(OC(=O)c2ccc(C)cc2)cc1)N1Cc2ccccc2C1=O (stereo not drawn)	57.4%	57.1*	-11.0%	89.4*	-10.7%[46.1 µM]	53.2%
Cc1cc(C)cc(NC(=O)CN2CCN(C(=O)c3cccs3)CC2)c1	·	·	-25.2%[46.1 µM]	·	10.4%[46.1 µM]	·
COc1ccc(-c2nc(/C=C3\C(C)=Nc4ccccc43)c(O)o2)cc1	1.8%	-0.4	-11.5%	1.9	-17.5%[46.1 µM]	30.2%
O=C(COc1ccc2oc(-c3ccccc3)cc(=O)c2c1)Nc1ccccc1	13.2%	-2.2	8.5%	-4.1	-11.7%	3.7µM*
O=C(NN=Cc1ccc(N(CCCl)CCCl)cc1)c1cccnc1	·	·	?	·	5.62µM*	·
COc1ccc(C(=O)Nc2c(C(=O)c3ccc(F)cc3)oc3ccccc23)cc1	·	·	7.0%[46.1 µM]	·	?	·
O=C(CSc1nnc(CNC(=O)c2cccc(C(F)(F)F)c2)o1)NCc1ccco1	7.5%	-0.8	0.5%	-4.1	?	-21.9%
COC(=O)c1[nH]c2cccc(Cl)c2c1NC(=O)CN1CCN(CCO)CC1	-3.0%	7.0	0.1%	-9.7	3.8%	16.6%
Cc1ccccc1NC(=O)Cc1nc(-c2c[nH]c(C(=O)N3CCCC3)c2)cs1	9.28µM*	·	·	·	·	10.4µM*
CC(C)CCC(C)NC(=O)C1CCN(S(=O)(=O)/C=C/c2ccccc2)CC1 (stereo not drawn)	?	-2.5	11.4%[46.1 µM]	-4.3	18.2%[46.1 µM]	0.6%
CCOC(=O)COc1ccc(Br)cc1/C=C1\SC(N)=NC1=O	?	1.4	·	-12.3	·	-5.3%
CCN(C(=O)CSc1nnnn1C)C1CCCCC1	·	·	-1.8%	·	6.7%	·
O=C(COC(=O)c1ccc2ncsc2c1)Nc1ncc(Cl)cc1Cl	106.7%	36.6*	-11.4%	8.8	0.8%	177.3%
Cc1cc(Sc2ncnc(N)c2[N+](=O)[O-])ncn1	0.1%	-1.0	11.2µM*	-1.1	?	10.5%
FC(F)C(F)(F)C(F)(F)C(F)(F)c1cc(-c2ccccc2)n[nH]1	18.5%	22.2*	-1.8%	72.9	?	1.3%
Cc1ccc(N2CC(NC(=O)C3CC3)CC2=O)cc1 (stereo not drawn)	5.1%	·	-3.0%	·	-1.2%[46.1 µM]	-0.9%
O=C1N=C(c2ccccc2)S/C1=C\c1cccs1	·	11.9	16.3%	17.0	?	38.8%
O=C(O)c1ccc(S(=O)(=O)c2ccc3c(c2)C(=O)N(NC(=O)c2ccccc2)C3=O)cc1	38.7%	6.7	9.1%	58.8	?	8.6%
Cc1cc(C)cc(N=C2SC(CC(=O)Nc3ccccc3)C(=O)N2CCN2CCOCC2)c1 (stereo not drawn)	-13.8%	-2.0	?	-7.4	-1.2%	?
SMILES	Pf growth 48h	CHX counter	Lassa entry inh	Shiga toxin inh	MARV entry inh	Pf growth 96h
CCOc1ccc(-n2nc(CO)c(C(=O)NCCCc3ccccc3)n2)cc1	·	·	-1.1%[46.1 µM]	·	-25.8%[46.1 µM]	·
COc1ccc(N2C(=S)NC3N2C(=S)NC3(C)c2ccccc2)cc1 (stereo not drawn)	224.2%	36.8*	-8.9%	55.6*	23.3%[46.1 µM]	110.2%
COc1ccc(S(=O)(=O)N2CCN(Cc3ccccc3)CC2)cc1	4.4%	-2.2	?	11.0	8.4%	0.0%
Nn1c(SCCOc2ccccc2)nnc1-c1cccnc1	9.3%	12.4	-1.6%	3.8	11.3%	0.0%
NC1=NC(=O)/C(=C/c2ccc(Br)cc2)S1	12.6%	7.3	·	·	·	2.33µM*
COC(=O)c1ccc(/C=N/n2c(C)nc3ccccc3c2=O)cc1	35.8%	20.7*	·	41.2*	·	-1.8%
